The text below walks through data of the supplement of paper PMC7366291.

Common to all, as to settings: 25 µM; exposure: 24-48 hpf
Assay [1] concerns Danio rerio Tg(wt1b:EGFP) embryo, pronephros. Kind of assay: glomerular separation, fold change vs DMSO control; higher = glomeruli further apart (abnormal). Put shortly:
(§1)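 Dechorionated Tg(wt1b:EGFP) zebrafish embryos were kept from 24 to 48 hpf at 28.5°C in HEPES-buffered E3 containing 0.003% PTU, 0.5% DMSO and 25 μM compound. The pronephroi were then imaged from the dorsal side in agarose-filled 96-well plates at 470 nm with 10 z-slices, and 16 reference points were placed by hand on maximum projections in Fiji so that a macro could calculate distances and angles. Values lying more than 2 SD from the mean of a feature were discarded. Every feature is given as a fold change against the mean of DMSO-treated embryos from the same day.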

The test system is the same in assay [2]. Kind of assay: glomerular width (mean of left and right), fold change vs DMSO control; higher = wider glomerulus. Put shortly:
as §1

The test system is the same in assay [3]. In words: fraction of imaged embryos annotated as normal kidney; higher = less nephrotoxic; extreme values may be limits of the assay. An outline of the steps:
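Zebrafish embryos carrying Tg(wt1b:EGFP) were dechorionated and exposed to 25 μM compound (0.5% DMSO) between 24 and 48 hpf at 28.5°C. Their pronephroi were imaged by widefield fluorescence, and each embryo was classed by hand from maximum projections. The measure is the fraction of embryos per treatment falling in the normal-kidney category.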

For assay [4] the test system is unchanged. Kind of assay: pronephric angle neck segment to proximal convoluted tubule (mean of left and right), fold change vs DMSO control; higher = larger pronephric angle. An outline of the steps:
as §1

Molecules are shown by their SMILES. Counter-ions that a name gives are not always drawn. ± gives the standard deviation or the standard deviation of the averaged measurements.

In the case of `CN(C(=O)CN(CCO)CC(=O)N(C)C(C)(C)Cc1ccccc1)C(C)(C)Cc1ccccc1` [Oxethazaine], the glomerular separation in assay [1] turned out to be 0.855 ± 0.18. The compound also had a glomerular width in assay [2] of 1.1 ± 0.017. In addition, the “fraction of imaged embryos annotated as normal kidney” value (“fraction of imaged embryos annotated” for short) in assay [3] stood at 0.727. Moreover, in assay [4], the “pronephric angle neck segment” value was found to be 0.94 ± 0.059.
The matching figures for `CO[C@H]1/C=C/O[C@@]2(C)Oc3c(C)c(O)c4c(c3C2=O)C2=NC3(CCN(CC(C)C)CC3)NC2=C(NC(=O)/C(C)=C\C=C\[C@H](C)[C@H](O)[C@@H](C)[C@@H](O)[C@@H](C)[C@H](OC(C)=O)[C@@H]1C)C4=O` [Rifabutin]: 1.4 ± 0.24, 0.94 ± 0.1, 0.583 and 1.06 ± 0.011.
In the case of `NCC[C@H](O)C(=O)N[C@@H]1C[C@H](N)[C@@H](O[C@H]2O[C@H](CN)[C@@H](O)[C@H](O)[C@H]2O)[C@H](O)[C@H]1O[C@H]1O[C@H](CO)[C@@H](O)[C@H](N)[C@H]1O` [Amikacin hydrate], the glomerular separation in assay [1] was determined as 1.13 ± 0.48. In assay [2], this compound displayed a glomerular width of 1.02 ± 0.028. For the same compound, the “fraction of imaged embryos annotated” value in assay [3] is 0.667. In addition, the “pronephric angle neck segment” value in assay [4] came to 1.04 ± 0.02.
The matching figures for `O=c1[nH]c(=O)n(C2CCCO2)cc1F` (stereo not drawn) [Tegafur]: 1.02 ± 0.41, 1.05 ± 0.057, 0.917 and 0.991 ± 0.041.
Compound `Clc1ccc(Nc2nnc(Cc3ccncc3)c3ccccc23)cc1` [Vatalanib] came in with a glomerular separation in assay [1] of 1.37 ± 0.99. In assay [2], this compound showed a glomerular width of 0.886 ± 0.039. Besides, the “fraction of imaged embryos annotated” value in assay [3] turned out to be 0.833. Further, the “pronephric angle neck segment” value in assay [4] came out at 1.02 ± 0.046.
For the compound `Fc1ccc(C(c2ccc(F)cc2)N2CCN(C/C=C/c3ccccc3)CC2)cc1` [Flunarizine dihydrochloride], the glomerular separation in assay [1] was found to be 1.22 ± 0.69. The glomerular width in assay [2] stood at 0.932 ± 0.0099. Further, the “fraction of imaged embryos annotated” value in assay [3] worked out at 0.364. Further, in assay [4], the “pronephric angle neck segment” value was found to be 0.937 ± 0.017.
The like results for `CN(Cc1cc(Br)cc(Br)c1N)C1CCCCC1` [Bromhexine hydrochloride] were, in that order, 0.612 ± 0.2, 0.984 ± 0.067, 1 and 1 ± 0.026.
The matching figures for `C=CCN1CCCC1CNC(=O)c1cc2nn[nH]c2cc1OC` (stereo not drawn) [Alizapride hydrochloride]: 1.18 ± 0.37, 0.924 ± 0.018, 0.917 and 1.02 ± 0.049.
The like results for `Cc1ccc2c(c1)c1c3n2CCNC3CCC1` (stereo not drawn) [Pirlindole mesylate] were, in that order, 0.876 ± 0.33, 1.07 ± 0.036, 0.833 and 0.95 ± 0.0043.
Turning to `Cc1cc(=O)oc2cc(O)ccc12` [Hymecromone], the glomerular separation in assay [1] was found to be 0.837 ± 0.36. The glomerular width in assay [2] worked out at 1 ± 0.013. In assay [3], the “fraction of imaged embryos annotated” value was 0.909. In assay [4], the “pronephric angle neck segment” value stood at 0.98 ± 0.01.
As for `CC1(C)NC(=O)N(c2ccc([N+](=O)[O-])c(C(F)(F)F)c2)C1=O` [Nilutamide], in assay [1], the glomerular separation turned out to be 1.14 ± 0.42. This compound also yielded a glomerular width in assay [2] of 1.13 ± 0.035. Besides, the “fraction of imaged embryos annotated” value in assay [3] was 0.667. Further, in assay [4], the “pronephric angle neck segment” value turned out to be 0.945 ± 0.013.
The matching figures for `C[C@]12CCC(=O)C=C1CC[C@@H]1[C@@H]2C(=O)C[C@@]2(C)[C@H]1CC[C@]2(O)C(=O)CO` [Cortisone]: 1.08 ± 0.37, 1.13 ± 0.017, 0.917 and 1.031 ± 0.0011.
The matching figures for `CCOC(=O)C1=C[C@]2(CC)CCCN3CCc4c(n1c1ccccc41)[C@@H]32` [Vinpocetine]: 1.08 ± 0.2, 1.037 ± 0.0011, 0.909 and 1.05 ± 0.039.
In the case of `CC(=O)OCC(=O)[C@@]12N=C(C)O[C@@H]1C[C@H]1[C@@H]3CCC4=CC(=O)C=C[C@]4(C)[C@H]3[C@@H](O)C[C@@]12C` [Deflazacort], in assay [1], the glomerular separation is 1.15 ± 0.41. Further, the glomerular width in assay [2] was found to be 1.06 ± 0.014. The “fraction of imaged embryos annotated” value in assay [3] was 0.25. In addition, in assay [4], the “pronephric angle neck segment” value worked out at 0.944 ± 0.058.
Turning to `O=C1O[C@H]([C@@H](O)CO)C(O)=C1O` [Ascorbic acid], in assay [1], the glomerular separation was 1.08 ± 0.33. This compound also gave a glomerular width in assay [2] of 1.01 ± 0.09. In assay [3], the “fraction of imaged embryos annotated” value came out at 0.75. In addition, the “pronephric angle neck segment” value in assay [4] turned out to be 1.03 ± 0.025.
The matching figures for `O=C(NCCO[N+](=O)[O-])c1cccnc1` [Nicorandil]: 1.05 ± 0.44, 0.989 ± 0.083, 0.917 and 0.9232 ± 0.008.
The like results for `CC1(C)O[C@@H]2C[C@H]3[C@@H]4C[C@H](F)C5=CC(=O)C=C[C@]5(C)[C@@]4(F)[C@@H](O)C[C@]3(C)[C@]2(C(=O)CO)O1` [Fluocinolone acetonide] were, in that order, 1.23 ± 0.54, 1.26 ± 0.028, 0.0833 and 1.02 ± 0.065.
